The test system of assay [1] is Aerobactin synthetase IucA (Klebsiella pneumoniae). The assay is described as follows: inhibition of K. pneumoniae IucA enzyme – biochemical, Tocris library, absorbance (AID 1345561).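 Further: 100% = enzyme without compound and 0% = no enzyme.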 As to conditions: purified IucA enzyme assay, absorbance (OD) read-out; stronger effect = lower value;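 tested at 8 µM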.
Assay [2] can be described thus: viability loss with induced miR-34 in A549 – imaging, A549 dox-inducible miR-34, nuclei and caspase counts, primary screen (AID 1347080;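 active means compounds whose cell count with miR-34 switched on is under 0.7 times the count with it off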). The note with it: A549 miR-34 inducible, Hoechst nuclei count, 48 h.
The nature of assay [3]: galactose survival enhancers in mitochondrial complex I cybrids – cell-based, galactose medium, ATP luminescence, primary screen (AID 1645843;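 active means z-score of at least 1.8 in each of two replicates, scored against plate mean and spread of sample wells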;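 further: positive z means more ATP and so rescue of galactose-driven cybrid death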). As to conditions: complex I mutant cybrid cells, 72 h, stronger effect = higher value.
The nature of assay [4]: compounds altering circadian rhythm period length – cell-based, LOPAC library, luminescence reporter (AID 2774).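 Further: values are relative to mean of DMSO wells on each plate.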 The note with it: circadian reporter cells, at 7 µM, actives lie on both sides.
For assay [5], the system named is Aerobactin synthetase IucA (Klebsiella pneumoniae, hypervirulent). The assay is described as follows: biochemical IucA inhibition screen of LOPAC library by absorbance (AID 1346212).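 Further: 100% = no compound wells and 0% = no enzyme wells.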 As to conditions: IucA enzyme assay, absorbance (OD) readout; stronger effect = lower value;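 tested at 8 µM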.
For assay [6], the system named is Hepatitis C virus NS3 helicase. Put plainly: blockers of NS3h binding to ssDNA – biochemical, fluorescence polarization, LOPAC1280 library, primary screen (AID 687035; in the data active means inhibition above about 37%). As to conditions: Purified HCV NS3 helicase, Cy5-dT15 ssDNA binding fluorescence polarization; stronger effect = higher value; concentration not given here.
A short description of assay [7]: compounds altering Cy5-DNA-NS3h complex signal – biochemical, LOPAC1280, artefact control for HCV NS3 helicase inhibitor project (AID 687037). The note with it: Cy5-DNA-NS3h complex fluorescence interference counterscreen.
A short description of assay [8]: blockers of cellular phospholipid synthesis – cell-based, LOPAC library, screen 4, primary screen (AID 1347384). The note with it: animal cells, phospholipid biosynthesis inhibition screen; at 10 µM.
Assay [9] deals with ATP-dependent translocase ABCB1 (Homo sapiens) (UniProt P08183). Put plainly: P-glycoprotein substrate transport blockade – cell-based (AID 377; in the data active means fluorescence slope change above about 50%). The note with it: MDR1-expressing cells, fluorescent substrate accumulation slope; stronger effect = higher value; concentration not given here.
Assay [10] is described as follows: compounds altering viability of human ES cells (AID 493140).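 Further: cells exposed to compounds for four days before counting.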 The note with it: human embryonic stem cell survival screen; stronger effect = higher value.
A short description of assay [11]: P. berghei load reduction in hepatocytes – cell-based, HepG2, luciferase luminescence, HepG2 viability, primary screen (AID 624349; in the data active means parasite load remaining mostly below about 12%, no sharp cut-off; inactive means mostly above about 10%;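 further: 100% = mean of DMSO negative control wells on the same plate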). The note with it: P. berghei liver stage in HepG2, luciferase luminescence, concentration not given here; parasite load remaining: stronger effect = lower value; viability: measured here: HepG2 viability without parasites.
Assay [12] can be described thus: MELAS cybrid and Rieske KO viability enhancers – cell-based, MELAS cybrids, Rieske KO mouse fibroblasts, CellTiter-Glo, primary screen (AID 1508586;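 active means mean z-score across replicates of 1.96 or higher in either the MELAS or the Rieske mutant cell line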;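 further: z relative to plate mean and SD of compound and empty wells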). The note with it: low glucose.
The nature of assay [13]: viability loss in pontine glioma line – cell-based, SU-DIPG-XVII, MIPE5.0, CellTiter-Glo, qHTS, dose response (AID 1347060; cut-off not given, nearly all actives have AC50 up to about 26 µM). The note with it: CellTiter-Glo ATP luminescence.
A short description of assay [14]: viability loss in pontine glioma line – cell-based, SU-DIPG-XIII, MIPE4.0, CellTiter-Glo, qHTS, dose response (AID 1347061; cut-off not given, nearly all actives have AC50 up to about 37 µM;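 further: cells exposed to compound for 48 hours before readout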). As to conditions: CellTiter-Glo ATP luminescence.
A short description of assay [15]: viability loss in pontine glioma line – cell-based, SU-DIPG-IV, MIPE4.0, CellTiter-Glo, qHTS, dose response (AID 1347063; cut-off not given, nearly all actives have AC50 up to about 30 µM;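 further: compound exposure lasted 48 hours before the viability readout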). As to conditions: CellTiter-Glo ATP luminescence.
A short description of assay [16]: viability loss in pontine glioma line – cell-based, SU-DIPG-XIII, MIPE5.0, CellTiter-Glo, qHTS, dose response (AID 1347064; cut-off not given, nearly all actives have AC50 up to about 23 µM). As to conditions: CellTiter-Glo ATP luminescence.
A short description of assay [17]: viability loss in pontine glioma line – cell-based, SU-DIPG-XXV, MIPE5.0, CellTiter-Glo, qHTS, dose response (AID 1347065; cut-off not given, nearly all actives have AC50 up to about 26 µM;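 further: cells exposed to compound for 48 hours before ATP readout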). The note with it: CellTiter-Glo ATP luminescence.
Assay [18] is described as follows: growth inhibition of DIPG cells – cell-based, MIPE4.0 library, CellTiter-Glo luminescence, qHTS (AID 1347066; cut-off not given, nearly all actives have AC50 up to about 30 µM;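 further: cells exposed to compound for 48 hours before readout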). The note with it: SU-DIPG-VI viability, CellTiter-Glo ATP luminescence.
A short description of assay [19]: growth inhibition of DIPG cells – cell-based, MIPE5.0 library, qHTS (AID 1347068; cut-off not given, nearly all actives have IC50 up to about 30 µM). As to conditions: SU-DIPG-XXV viability.
The mark [20] stands for this setting: stronger effect = lower value, cell number ratio, induced over uninduced.
Where [21] appears, read: measured here: relative caspase fold change +Dox/-Dox.
Setting [22] is: measured here: total cells with miR-34 induction, stronger effect = lower value.
Where [23] appears, read: measured here: total cells without miR-34 induction.
Where [24] appears, read: MELAS cybrid survival, CellTiter-Glo 48 h, stronger effect = higher value.
Where [25] appears, read: Rieske KO mouse fibroblast survival, CellTiter-Glo 72 h.

Values joined by “and” are separate entries in the source; they are usually repeats but may differ in a detail not shown here. Identical values can stand only once. Results filed as inconclusive are left out. Active and inactive are the calls of the source. Unless noted, how the calls were made is not given here.

ATP-dependent translocase ABCB1 (Homo sapiens), sequence (P08183 whole entry, looked up): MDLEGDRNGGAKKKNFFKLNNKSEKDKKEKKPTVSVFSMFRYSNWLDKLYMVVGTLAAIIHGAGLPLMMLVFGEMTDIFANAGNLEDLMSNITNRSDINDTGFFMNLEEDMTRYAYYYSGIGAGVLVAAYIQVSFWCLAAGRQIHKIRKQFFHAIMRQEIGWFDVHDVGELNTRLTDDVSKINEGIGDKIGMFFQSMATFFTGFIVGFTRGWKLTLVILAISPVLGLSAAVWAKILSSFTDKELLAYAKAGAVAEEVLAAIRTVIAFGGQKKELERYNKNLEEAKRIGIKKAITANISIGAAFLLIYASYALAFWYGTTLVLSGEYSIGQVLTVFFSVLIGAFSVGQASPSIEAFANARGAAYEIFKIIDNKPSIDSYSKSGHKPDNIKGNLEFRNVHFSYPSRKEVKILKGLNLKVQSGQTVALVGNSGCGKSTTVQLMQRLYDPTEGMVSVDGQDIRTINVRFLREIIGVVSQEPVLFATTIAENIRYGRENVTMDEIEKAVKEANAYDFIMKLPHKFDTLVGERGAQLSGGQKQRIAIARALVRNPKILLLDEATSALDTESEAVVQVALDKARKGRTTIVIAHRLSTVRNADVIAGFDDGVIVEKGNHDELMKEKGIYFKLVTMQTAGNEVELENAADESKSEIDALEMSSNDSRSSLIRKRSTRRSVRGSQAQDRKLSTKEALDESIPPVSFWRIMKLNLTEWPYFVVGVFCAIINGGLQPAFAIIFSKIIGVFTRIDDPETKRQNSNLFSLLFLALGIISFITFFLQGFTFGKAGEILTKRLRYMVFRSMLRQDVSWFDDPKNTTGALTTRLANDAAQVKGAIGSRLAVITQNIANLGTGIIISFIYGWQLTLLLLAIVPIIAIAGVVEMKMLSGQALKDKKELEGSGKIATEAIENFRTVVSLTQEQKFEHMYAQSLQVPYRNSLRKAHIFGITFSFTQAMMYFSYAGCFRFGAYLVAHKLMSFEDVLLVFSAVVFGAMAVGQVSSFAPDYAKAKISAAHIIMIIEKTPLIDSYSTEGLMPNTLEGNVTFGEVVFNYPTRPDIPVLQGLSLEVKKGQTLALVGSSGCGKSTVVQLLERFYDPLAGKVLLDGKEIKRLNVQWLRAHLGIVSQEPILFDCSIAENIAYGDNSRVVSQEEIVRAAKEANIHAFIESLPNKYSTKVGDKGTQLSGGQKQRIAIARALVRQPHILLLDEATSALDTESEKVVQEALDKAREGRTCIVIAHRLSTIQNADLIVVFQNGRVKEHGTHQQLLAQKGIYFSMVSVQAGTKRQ

As for `CCCN(CCC)[C@@H]1CCc2c(OC)cccc2[C@@H]1C`, the remaining activity in assay [1] was 103% (inactive). Moreover, the fold change was 0.92 (inactive) in assay [2] (setting [20]) and 0.674 in assay [2] (setting [21]). In addition, the cell count turned out to be 8420 in assay [2] (setting [22]) and 9160 in assay [2] (setting [23]). Moreover, in assay [3], the z-score is 0.925 (inactive).
For the molecule `COc1ccc(-n2nc(C(F)(F)F)cc2-c2ccc(Cl)cc2)cc1`, the period change in assay [4] was 0.125 h (inactive). For the same molecule, the remaining activity in [1] is 119% (inactive); in assay [5], 109% (inactive). Further, the fold change in assay [2] (setting [20]) was 0.91 (inactive); in assay [2] (setting [21]), 0.729. The cell count was 7020 in assay [2] (setting [22]) and 7710 in assay [2] (setting [23]). Further, in assay [3], the z-score is -0.695 (inactive).
Turning to `CCNC(=O)[C@H]1O[C@@H](n2cnc3c(N)ncnc32)[C@H](O)[C@@H]1O`, the remaining activity in assay [1] was 122% (inactive); in assay [5], 120% (inactive). The figures for the fold change in assay [2] (setting [20]) and in [2] (setting [21]) were 0.978 (inactive) and 0.831, respectively. Also, the cell count in [2] (setting [22]) came out at 8940; in assay [2] (setting [23]), 9140. Also, the z-score in [3] is -0.23 (inactive).
With `Ic1cncc(OC[C@@H]2CCN2)c1`, the remaining activity in assay [1] is 118% (inactive). The fold change in [2] (setting [20]) is 0.934 (inactive); in assay [2] (setting [21]), 0.549. Also, the results for the cell count in assay [2] (setting [22]) and in [2] (setting [23]) were 9660 and 10300, respectively. For the same molecule, the z-score in assay [3] was -0.135 (inactive).
In the case of `NC(C(=O)O)c1cc(=O)[nH]o1` (configuration not stated), the period change in assay [4] was 0.025 h (inactive). Moreover, in assay [6], the inhibition is -1% (inactive). The fluorescence ratio (interference) in assay [7] was 0.9 (inactive). In addition, the remaining activity in assay [1] is 105% (inactive). For the same molecule, the fold change in [2] (stronger effect = lower value) is 1.08 (inactive) and 0.946 (inactive); in assay [2] (setting [21]), 1.44 and 1.4. Besides, the cell count in assay [2] (setting [22]) was 10500 and 9700; in [2] (setting [23]) it was 9770 and 10300. For the same molecule, the molecule was classed as inactive in assay [8]. Further, in [3], the z-score is 0.635 (inactive) and 0.185 (inactive).
As to `CN1C2CCC1CC(OC(=O)c1cc(Cl)cc(Cl)c1)C2` (configuration not stated), the period change in assay [4] is -0.075 h (inactive). Also, the inhibition in assay [6] is -7% (inactive). Besides, in [7], the fluorescence ratio (interference) was 0.9 (inactive). The remaining activity in assay [1] is 82.7% (inactive). In addition, the fold change was 1.08 (inactive) and 0.937 (inactive) in [2] (stronger effect = lower value); 1.35 and 0.719 in assay [2] (setting [21]). Also, the cell count in [2] (setting [22]) was 8680 and 8550; in [2] (setting [23]), 8070 and 9130. Also, in assay [8], the call was inactive. Besides, the z-score in assay [3] was -0.22 (inactive) and 0.04 (inactive).
As to `N#Cc1ccc(N2CCN(C(=O)COc3ccc4[nH]cc(CCN)c4c3)CC2)cc1`, in assay [1], the remaining activity is 112% (inactive). In addition, the fold change was 0.857 (inactive) in assay [2] (setting [20]) and 1.69 in assay [2] (setting [21]). The cell count in assay [2] (setting [22]) amounted to 8510; in assay [2] (setting [23]) it was 9930. In assay [8], the call was inactive. Further, in assay [3], the z-score is 0.16 (inactive).
For the molecule `CC(C)[C@@]1(NC(=O)[C@@H]2C[C@@H]3c4cccc5[nH]cc(c45)C[C@H]3N(C)C2)O[C@@]2(O)[C@@H]3CCCN3C(=O)[C@H](Cc3ccccc3)N2C1=O`, the fluorescence slope change in [9] is 195% (active). Further, the period change in assay [4] was 0.005 h (inactive). Moreover, the survival in assay [10] is 11.8 (inactive). Besides, the parasite load remaining in [11] is 54.5% (inactive) and 64.8% (inactive) and 17.1% (inactive). Also, in assay [11], the viability was 93% and 73.6% and 61.5%. For the same molecule, the remaining activity in assay [1] is 88.2% (inactive); in [5], 120% (inactive). Besides, the fold change in [2] (stronger effect = lower value) is 0.784 (inactive) and 0.954 (inactive) and 0.887 (inactive); in [2] (setting [21]), 1.05 and 0.961 and 0.856. Further, the cell count in [2] (setting [22]) was 6690 and 7710 and 8510; in [2] (setting [23]) it was 8530 and 8070 and 9590. In addition, the z-score in [12] (setting [24]) is -0.553 (inactive); in assay [12] (setting [25]), 0.653; in [3], -0.045 (inactive) and 0.13 (inactive).
As to `C[C@@]12N[C@@H](Cc3ccccc31)c1ccccc12`, the survival in assay [10] was 4.17 (inactive). Further, the parasite load remaining in [11] is 76.1% (inactive). The same molecule yielded a viability in assay [11] of 94%. Further, the remaining activity in assay [1] is 98.4% (inactive). Besides, the fold change was 0.9 (inactive) and 1.01 (inactive) and 0.896 (inactive) in [2] (stronger effect = lower value); 1.15 and 0.684 and 0.656 in [2] (setting [21]). In addition, the cell count in assay [2] (setting [22]) was 9800 and 8290 and 9030; in assay [2] (setting [23]), 10900 and 8240 and 10100. In addition, the z-score was -0.404 (inactive) and 0.719 (inactive) in assay [12] (setting [24]); -0.00785 and -0.0901 in assay [12] (setting [25]); 0.79 (inactive) in [3].
As to `O=Cc1cn(Cc2ccc(Cl)cc2)c2ccccc12`, the remaining activity in assay [1] was 119% (inactive). In addition, the fold change was 0.901 (inactive) in assay [2] (setting [20]) and 1.34 in [2] (setting [21]). The cell count turned out to be 4020 in assay [2] (setting [22]) and 4470 in [2] (setting [23]). Besides, the z-score in [3] was -0.645 (inactive).
Take `Cc1[nH]c2ccc(O)cc2c1CCN`: the period change in assay [4] was 0.13 h (inactive). Moreover, the inhibition in assay [6] was -6% (inactive). Also, the fluorescence ratio (interference) in assay [7] was 0.9 (inactive). Moreover, the remaining activity is 104% (inactive) in assay [1] and 118% (inactive) in [5]. The fold change in [2] (stronger effect = lower value) was 1.04 (inactive) and 1.02 (inactive); in assay [2] (setting [21]), 0.914 and 0.703. Further, the cell count in assay [2] (setting [22]) was 10800 and 9460; in assay [2] (setting [23]), 10400 and 9310. Moreover, the molecule was classed as inactive in [8]. Moreover, in [3], the z-score is 0.345 (inactive) and -0.12 (inactive).
`Cc1cc(SCc2sc(-c3ccc(C(F)(F)F)c(F)c3)nc2C)ccc1OCC(=O)O`: the remaining activity in assay [1] is 88.1% (inactive). For the same molecule, the molecule was called inactive in [13], in assay [14], in [15], in assay [16], in [17] and in assay [18]. The result in assay [19] was inactive. Besides, the fold change in [2] (setting [20]) is 0.896 (inactive) and 0.953 (inactive) and 0.869 (inactive); in [2] (setting [21]), 0.54 and 0.363 and 1.57. The cell count was 5150 and 8510 and 7240 in [2] (setting [22]); 5740 and 8930 and 8330 in [2] (setting [23]). Moreover, the z-score in [12] (setting [24]) was -0.492 (inactive); in assay [12] (setting [25]), -2.16; in assay [3], 1.59 (inactive).
`Cn1c2c(c3ccccc31)CCNCC2`: in assay [1], the remaining activity is 98.4% (inactive). The fold change was 0.896 (inactive) in assay [2] (setting [20]) and 1.23 in [2] (setting [21]). For the same molecule, the cell count in [2] (setting [22]) stood at 8130; in assay [2] (setting [23]), 9070. Further, in assay [3], the z-score was -0.23 (inactive).
On to `N[C@@H](Cn1oc(=O)[nH]c1=O)C(=O)O`, for which the inhibition in assay [6] was -2% (inactive). In addition, the fluorescence ratio (interference) in assay [7] is 1 (inactive). In addition, the results for the remaining activity in assay [1] and in assay [5] were 106% (inactive) and 109% (inactive), respectively. The fold change was 0.917 (inactive) in [2] (setting [20]) and 0.755 in [2] (setting [21]). The results for the cell count in assay [2] (setting [22]) and in [2] (setting [23]) were 8070 and 8800, respectively. The molecule was called inactive in assay [8]. In addition, the z-score in assay [3] was -0.215 (inactive).

The values above are taken from PubChem BioAssay.
